From PubChem BioAssay (Tox21)
Results filed as inconclusive are left out. Where a call stands in place of a potency, no number is given. Activity calls are given as the source filed them. Unless noted, calls follow the shape of the dose curve; as a rule, active = well fitted curve in the direction sought with a large enough effect in the repeat runs; inconclusive = weak or mixed curves; inactive = no such curve, though single readings can be large; an effect the other way counts as inactive or inconclusive.

Experiments:
[1] = target: Peroxisome proliferator-activated receptor delta (Homo sapiens) (UniProt Q03181); experiment: qHTS assay to identify small molecule antagonists of the peroxisome proliferator-activated receptor delta (PPARd) signaling pathway (AID 743215; active = well fitted inhibition curve with a large enough effect in the signal ratio in the repeat runs, not every such curve was filed as active; the % refers to the signal ratio;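 also: cells stimulated with agonist L165041 at 300 nM final during compound exposure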); conditions: HEK293H PPARd-UAS-bla, beta-lactamase FRET ratio, antagonist, 17 h; series mostly up to 62 µM
Sequence of Peroxisome proliferator-activated receptor delta (Homo sapiens) (Q03181 whole entry, looked up): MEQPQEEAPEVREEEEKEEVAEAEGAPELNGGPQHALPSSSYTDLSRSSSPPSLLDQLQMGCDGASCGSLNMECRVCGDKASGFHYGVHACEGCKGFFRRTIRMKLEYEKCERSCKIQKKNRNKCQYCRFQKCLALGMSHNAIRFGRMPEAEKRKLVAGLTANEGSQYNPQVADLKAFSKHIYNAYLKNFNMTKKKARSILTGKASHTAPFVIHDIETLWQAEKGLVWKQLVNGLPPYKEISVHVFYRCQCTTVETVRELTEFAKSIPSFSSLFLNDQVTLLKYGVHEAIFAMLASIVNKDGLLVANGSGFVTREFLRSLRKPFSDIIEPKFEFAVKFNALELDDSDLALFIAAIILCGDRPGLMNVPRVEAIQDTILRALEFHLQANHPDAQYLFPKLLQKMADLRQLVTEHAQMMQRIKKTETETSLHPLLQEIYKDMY
Method in brief: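 Screen format: qHTS, antagonist mode. HEK293H PPARd-bla cells received compound and 300 nM L165041 (final), 17 h, 37 C. Beta-lactamase detected via FRET substrate fluorescence, 2 h, room temperature.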

[2] = target: Bile acid receptor (Homo sapiens) (UniProt Q96RI1); experiment: qHTS assay to identify small molecule agonists of the farnesoid-X-receptor (FXR) signaling pathway (AID 743220; active = well fitted activation curve with a large enough effect in the signal ratio in the repeat runs, not every such curve was filed as active; the % refers to the signal ratio); conditions: HEK293T FXR-UAS-bla, beta-lactamase FRET ratio, 16 h; series mostly up to 62.6 µM
Sequence of Bile acid receptor (Homo sapiens) (Q96RI1 whole entry, looked up): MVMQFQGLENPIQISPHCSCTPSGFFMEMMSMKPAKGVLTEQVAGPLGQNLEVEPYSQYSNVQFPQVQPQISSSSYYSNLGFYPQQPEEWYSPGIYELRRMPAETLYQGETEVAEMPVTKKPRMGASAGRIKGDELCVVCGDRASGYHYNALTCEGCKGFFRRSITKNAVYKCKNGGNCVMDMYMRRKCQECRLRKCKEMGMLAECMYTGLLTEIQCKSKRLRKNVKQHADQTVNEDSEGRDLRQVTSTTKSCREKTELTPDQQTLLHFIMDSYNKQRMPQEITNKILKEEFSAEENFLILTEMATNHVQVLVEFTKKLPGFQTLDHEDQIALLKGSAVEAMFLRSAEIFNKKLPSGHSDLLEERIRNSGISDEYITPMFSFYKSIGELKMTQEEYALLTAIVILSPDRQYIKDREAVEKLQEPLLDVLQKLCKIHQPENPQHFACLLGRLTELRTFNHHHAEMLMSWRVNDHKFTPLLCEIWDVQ
Method in brief: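 FXR-UAS-bla HEK 293T cells carrying a UAS-driven beta-lactamase reporter were plated for 5 h at 37C/5% CO2, then exposed to DMSO-dissolved Tox21 10K compounds for 16 h at 37C. A LiveBLAzer B/G FRET substrate was loaded for 2 h at room temperature before fluorescence reading.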

[3] = qHTS assay to identify small molecule antagonists of the vitamin D receptor (VDR) signaling pathway - cell viability counter screen (AID 743225); conditions: VDR-bla HEK293T viability, CellTiter-Glo luminescence, 16 h; series mostly up to 61 µM; also: nearly all actives have a fitted effect of over 50% in size
Method in brief: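 In this counter screen, VDR-bla HEK 293T cells receive test compound plus 3 nM final calcitriol for 16 h at 37C. Room-temperature steps of 2 h with the beta-lactamase substrate, then 30 min with CellTiter-Glo, precede the luminescence read.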

[4] = qHTS assay to identify small molecule agonists of the NFkB signaling pathway - cell viability counter screen (AID 1159515; calls by dose curve; also: nearly all actives have a fitted effect of over 55% in size); conditions: NFkB-bla ME-180 viability, CellTiter-Glo luminescence, 5 h; series mostly up to 61 µM
Method in brief: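 Counter screen run alongside the NFkB-bla agonist assay: ME-180 reporter cells exposed to compounds for 5 hr, then lysed with CellTiter-Glo in the same wells. Luminescence, read after 30 min, reflects viable cells.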

[5] = qHTS assay to identify small molecule agonists of the endoplasmic reticulum stress response signaling pathway (AID 1159516; active = well fitted activation curve with a large enough effect in the signal ratio in the repeat runs, not every such curve was filed as active; the % refers to the signal ratio); conditions: ESRE-bla HeLa, ER stress beta-lactamase reporter, 5 h; series mostly up to 61 µM
Method in brief: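 For this screen, HeLa cells stably carrying beta-lactamase under the ER stress response element received test compounds, positive controls or DMSO for 5 hr at 37 C; B/G FRET substrate was then added and dual-wavelength emission recorded.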

[6] = qHTS assay to identify small molecule agonists of the endoplasmic reticulum stress response signaling pathway - cell viability counter screen (AID 1159517; calls by dose curve; also: nearly all actives have a fitted effect of over 50% in size); conditions: ESRE-bla HeLa viability, CellTiter-Glo luminescence, 5 h; series mostly up to 61 µM
Method in brief: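 Steps: seed 1,500 ESRE-bla HeLa cells per well; incubate overnight at 37 C, 5% CO2; add compounds in DMSO for 5 hr; run FRET substrate 2 hr RT; add CellTiter-Glo, wait 30 min, read luminescence.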

[7] = target: Nuclear receptor ROR-gamma (Homo sapiens) (UniProt P51449); experiment: qHTS assay to identify small molecule antagonists of the retinoid-related orphan receptor gamma (ROR-gamma) signaling pathway (AID 1159521; also: nearly all actives have a fitted effect of over 50% in size; also: potency is read from the fitted curve at half-maximal effect); conditions: Tet-on RORgamma CHO cells, RORE-luciferase, 16 h; series mostly up to 92.4 µM
Method in brief: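 Screening format: cell-based luciferase reporter in CHO cells with doxycycline-inducible RORγ. Compound pre-exposure lasts 2 h, doxycycline is 1 uM final, induction runs 16 h at 37 C, and ONE-Glo luminescence is read.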

[8] = qHTS assay to identify small molecule agonists of the AP-1 signaling pathway - cell viability counter screen (AID 1159525; calls by dose curve; also: nearly all actives have a fitted effect of over 55% in size; also: potency is read from the fitted curve at half-maximal effect); conditions: ME-180 AP-1-bla cells viability, ATP luminescence, 5 h; series mostly up to 76.8 µM
Method in brief: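 Same-well cytotoxicity counter screen of the Tox21 10K library in ME-180 cells. The readout is ATP-dependent luminescence after 5 h compound treatment. Data are normalised to DMSO and tetra n-octyl ammonium bromide controls.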

[9] = qHTS assay to identify small molecule antagonists of the peroxisome proliferator-activated receptor delta (PPARd) signaling pathway - cell viability counter screen (AID 743213); conditions: PPARd-bla HEK293H viability, CellTiter-Glo luminescence, 17 h; series mostly up to 62 µM; also: nearly all actives have a fitted effect of over 50% in size
Method in brief: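 CellTiter-Glo was added to PPARd-bla HEK293H wells following 17 h compound treatment in the presence of 300 nM L165041. Luminescence was recorded after 30 min at room temperature.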

[10] = qHTS assay to identify small molecule antagonists of the farnesoid-X-receptor (FXR) signaling pathway - cell viability counter screen (AID 743221; active = well fitted cell-killing curve with a large enough effect in the repeat runs, not every such curve was filed as active; also: nearly all actives have a fitted effect of over 50% in size); conditions: FXR-bla HEK293T viability, CellTiter-Glo luminescence, 16 h; series mostly up to 62.6 µM
Method in brief: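 Compound effects on cell number were measured as CellTiter-Glo luminescence in HEK 293T cells expressing FXR-UAS-bla, after 16 h at 37 C with 50 uM CDCA (final).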

[11] = target: Vitamin D3 receptor (Homo sapiens) (UniProt P11473); experiment: qHTS assay to identify small molecule agonists of the vitamin D receptor (VDR) signaling pathway (AID 743222; calls by dose curve); conditions: HEK293T VDR-UAS-bla, beta-lactamase FRET ratio, 16 h; series mostly up to 63.5 µM
Sequence of Vitamin D3 receptor (Homo sapiens) (P11473 whole entry, looked up): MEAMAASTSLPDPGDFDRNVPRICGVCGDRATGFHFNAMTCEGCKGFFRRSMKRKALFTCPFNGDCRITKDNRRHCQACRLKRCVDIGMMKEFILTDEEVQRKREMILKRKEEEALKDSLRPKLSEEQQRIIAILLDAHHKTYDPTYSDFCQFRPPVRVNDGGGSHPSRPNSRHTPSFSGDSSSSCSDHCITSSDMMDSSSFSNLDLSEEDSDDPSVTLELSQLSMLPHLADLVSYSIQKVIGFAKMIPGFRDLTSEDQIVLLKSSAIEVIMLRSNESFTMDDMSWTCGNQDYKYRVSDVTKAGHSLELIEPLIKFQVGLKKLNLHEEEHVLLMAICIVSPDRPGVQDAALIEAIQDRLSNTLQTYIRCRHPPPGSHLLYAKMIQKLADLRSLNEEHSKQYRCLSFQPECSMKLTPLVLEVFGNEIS
Method in brief: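 Using LiveBLAzer B/G FRET detection, agonism was scored in VDR-bla cells exposed overnight (16 h, 37C) to DMSO-dissolved compounds; substrate incubation was 2 h at room temperature.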

[12] = qHTS assay to identify small molecule agonists of the vitamin D receptor (VDR) signaling pathway - cell viability counter screen (AID 743224); conditions: VDR-bla HEK293T viability, CellTiter-Glo luminescence, 16 h; series mostly up to 62.6 µM; also: nearly all actives have a fitted effect of over 50% in size
Method in brief: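 Counter screen for cytotoxicity: VDR-bla cells at 2,000 cells/well, 16 h compound exposure, then CellTiter-Glo luminescence after the beta-lactamase measurement.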

[13] = qHTS assay to identify small molecule agonists of the peroxisome proliferator-activated receptor delta (PPARd) signaling pathway - cell viability counter screen (AID 743211); conditions: PPARd-bla HEK293H viability, CellTiter-Glo luminescence, 17 h; series mostly up to 62.6 µM; also: nearly all actives have a fitted effect of over 55% in size; also: potency is read from the fitted curve at half-maximal effect
Method in brief: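 Following 5 h plating at 37 C and 5% CO2, PPARd UAS-bla HEK293H cells took up test compounds for 17 h. Viability was quantified by luminescence 30 min after CellTiter-Glo addition at room temperature.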

[14] = target: Peroxisome proliferator-activated receptor delta (Homo sapiens) (UniProt Q03181); experiment: qHTS assay to identify small molecule agonists of the peroxisome proliferator-activated receptor delta (PPARd) signaling pathway (AID 743212; calls by dose curve); conditions: HEK293H PPARd-UAS-bla, beta-lactamase FRET ratio, 17 h; series mostly up to 62.6 µM
Method in brief: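 Read-out: beta-lactamase FRET fluorescence after 2 h room-temperature incubation with LiveBLAzer B/G substrate. Cells were HEK293H carrying a UAS-bla reporter for PPARd, treated at 37 C with DMSO-dissolved compounds.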

[15] = target: Bile acid receptor (Homo sapiens) (UniProt Q96RI1); experiment: qHTS assay to identify small molecule antagonists of the farnesoid-X-receptor (FXR) signaling pathway (AID 743217; active = well fitted inhibition curve with a large enough effect in the signal ratio in the repeat runs, not every such curve was filed as active; the % refers to the signal ratio); conditions: HEK293T FXR-UAS-bla, beta-lactamase ratio, CDCA-stimulated, 16 h; series mostly up to 62.6 µM
Method in brief: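 Quantitative HTS, beta-lactamase reporter format: FXR-UAS-bla HEK 293T cells co-treated 16 h at 37 °C with compounds and 50 uM final chenodeoxycholic acid, then read by B/G FRET fluorescence.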

[16] = qHTS assay to identify small molecule agonists of the farnesoid-X-receptor (FXR) signaling pathway - cell viability counter screen (AID 743218); conditions: FXR-bla HEK293T viability, CellTiter-Glo luminescence, 16 h; series mostly up to 62.6 µM; also: nearly all actives have a fitted effect of over 45% in size; also: potency is read from the fitted curve at half-maximal effect
Method in brief: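 Same-well cytotoxicity check on FXR-UAS-bla HEK 293T cells: 5 h attachment, 16 h compound at 37 C, CellTiter-Glo luminescence read at room temperature after 30 min.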

[17] = target: Vitamin D3 receptor (Homo sapiens) (UniProt P11473); experiment: qHTS assay to identify small molecule antagonists of the vitamin D receptor (VDR) signaling pathway (AID 743223; active = well fitted inhibition curve with a large enough effect in the signal ratio in the repeat runs, not every such curve was filed as active; the % refers to the signal ratio); conditions: VDR-UAS-bla HEK293T, beta-lactamase FRET ratio, 16 h; series mostly up to 61 µM
Method in brief: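 Beta-lactamase activity in VDR-bla cells is measured by FRET substrate fluorescence (2 h, room temperature) after cells spend 16 h at 37C with test compound and 3 nM final 1alpha,25-dihydroxyvitamin D3.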

[18] = qHTS assay to identify small molecule antagonists of the retinoid-related orphan receptor gamma (ROR-gamma) signaling pathway - cell viability counter screen (AID 1159520); conditions: Tet-on RORgamma CHO cells viability, ATP luminescence, 16 h; series mostly up to 92.4 µM; also: nearly all actives have a fitted effect of over 50% in size; also: potency is read from the fitted curve at half-maximal effect
Method in brief: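 Tet-on ROR gamma CHO cells were given compounds for 2 hr, then doxycycline hyclate at 1 uM final, and incubated 16 hr at 37 C. Viability was measured as ATP content by CellTiter-Glo luminescence.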

[19] = qHTS assay to identify small molecule agonists of the AP-1 signaling pathway (AID 1159526; calls by dose curve); conditions: ME-180 (cervical carcinoma) AP-1-bla reporter, beta-lactamase FRET ratio, 5 h; series mostly up to 76.8 µM
[20] = target: Retinoic acid receptor RXR-alpha (Homo sapiens) (UniProt P19793); experiment: qHTS assay to identify small molecule agonists of the RXR signaling pathway (AID 1159527; calls by dose curve; also: nearly all actives have a fitted effect of over 35% in size); conditions: HEK293T RXRa-UAS-bla, beta-lactamase ratio, 16 h; series mostly up to 76.8 µM
Sequence of Retinoic acid receptor RXR-alpha (Homo sapiens) (P19793 whole entry, looked up): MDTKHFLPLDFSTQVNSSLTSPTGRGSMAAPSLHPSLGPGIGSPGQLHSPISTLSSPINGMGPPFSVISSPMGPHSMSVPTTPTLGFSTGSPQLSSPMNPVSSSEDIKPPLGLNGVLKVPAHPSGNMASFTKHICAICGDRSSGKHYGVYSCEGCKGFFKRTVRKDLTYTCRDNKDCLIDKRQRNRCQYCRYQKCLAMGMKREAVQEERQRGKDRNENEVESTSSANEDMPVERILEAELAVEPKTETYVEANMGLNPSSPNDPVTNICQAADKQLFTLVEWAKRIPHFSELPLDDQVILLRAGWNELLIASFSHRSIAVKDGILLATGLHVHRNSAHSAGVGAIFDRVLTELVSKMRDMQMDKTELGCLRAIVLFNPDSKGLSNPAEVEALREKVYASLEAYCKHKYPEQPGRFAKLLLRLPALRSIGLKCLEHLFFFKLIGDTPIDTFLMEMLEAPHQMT
Method in brief: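 Fluorescence ratio readout (460 vs 530 nm) from GeneBLAzer RXR-alpha HEK 293T cells after 16 hr compound treatment; cells seeded 5 hr beforehand in low-serum, charcoal-stripped medium.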

Row | Structure (SMILES) | Potency [1] | Potency [2] | Potency [3] | Potency [4] | Potency [5] | Potency [6] | Potency [7] | Potency [8] | Potency [9] | Potency [10] | Potency [11] | Potency [12] | Potency [13] | Potency [14] | Potency [15] | Potency [16] | Potency [17] | Potency [18] | Potency [19] | Potency [20]
1 | O=C(NC(=O)c1c(F)cccc1F)Nc1ccc(Oc2ccc(C(F)(F)F)cc2Cl)cc1F | inactive | inactive | inactive | inactive | inactive | inactive | 24.3 µM (active) | inactive | – | – | – | – | – | – | – | – | – | – | – | –
2 | C#CCC1=C(C)C(OC(=O)C2C(C=C(C)C)C2(C)C)CC1=O (configuration not stated) | inactive | – | – | inactive | inactive | inactive | – | inactive | inactive | inactive | inactive | inactive | – | – | – | – | – | – | – | –
3 | C=CC(=C)C | inactive | inactive | – | inactive | inactive | – | inactive | inactive | inactive | – | inactive | inactive | inactive | inactive | inactive | inactive | inactive | inactive | inactive | inactive
4 | COC(=O)N(OC)c1ccccc1COc1ccn(-c2ccc(Cl)cc2)n1 | – | inactive | – | inactive | inactive | inactive | 0.273 µM (active) | inactive | – | inactive | inactive | – | – | – | – | inactive | – | – | – | –
5 | CCCCC(CC)COC(=O)OOC(C)(C)C (configuration not stated) | inactive | – | inactive | inactive | inactive | – | inactive | inactive | inactive | inactive | inactive | inactive | inactive | inactive | – | – | – | inactive | inactive | inactive
6 | O=S(=O)(NS(=O)(=O)C(F)(F)F)C(F)(F)F | – | – | inactive | inactive | inactive | inactive | – | – | inactive | – | – | inactive | inactive | – | – | inactive | – | inactive | – | –
7 | CCOP(=S)(NC(C)C)Oc1ccccc1C(=O)OC(C)C (configuration not stated) | – | inactive | inactive | inactive | inactive | inactive | 21.7 µM (active) | – | inactive | – | – | inactive | inactive | inactive | – | 21.9 µM (active) | inactive | – | inactive | –
8 | Clc1ccc(C(Cl)(Cl)Cl)cc1Cl | inactive | – | inactive | inactive | inactive | – | inactive | inactive | inactive | inactive | – | inactive | inactive | inactive | – | – | inactive | 53.3 µM (active) | inactive | inactive
9 | COc1c2c(cc3c1OCO3)CCN(C)C2 | inactive | – | – | inactive | inactive | – | inactive | inactive | inactive | inactive | – | inactive | inactive | inactive | – | – | inactive | inactive | – | inactive
10 | CCCCCCCc1ccc(O)cc1 | – | – | – | inactive | inactive | – | inactive | 54.9 µM (active) | inactive | inactive | inactive | – | 21.9 µM (active) | inactive | – | – | – | – | – | –
